# MCF10A rereplic = induces DNA re-replication in MCF 10a normal breast cells; MCF 10A DNA re-replication, Hoechst nuclear intensity, 48 h; actives 2.9% (n = 350,000); Potency, µM (highest dose often 46.1 µM), for the others: at the highest dose activity, positive = re-replication, actives largely listed as activators; also: potency is read from the fitted curve at half-maximal effect; % of control where 0% means no effect; nearly all actives have a fitted effect of over 50% in size
# SW480 rereplic = induces DNA re-replication in SW480 colon adenocarcinoma cells; AID 624297; SW480 DNA re-replication, Hoechst DNA content imaging, 48 h; actives 1.8% (n = 340,000); Potency, µM (top dose mostly 46.1 µM), for the others: top-dose re-replication activation, hits mostly activators; also: potency is read from the fitted curve at half-maximal effect; % of control where 0% means no effect; nearly all actives have a fitted effect of over 55% in size
#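 Cells (250 per well) received 23 nL compound or DMSO by pin tool and were kept 48 hr at 37 C, 5% CO2. Nuclei were then stained with Hoechst for 40 min and scanned for DNA content.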
# IL-1B inflam inh = inhibitors of inflammasome signaling (IL-1 beta secretion) | activity change, % at 57.5 µM | AID 743279 | THP-1 LPS/ATP IL-1B secretion, AlphaLISA, 16 h; stronger effect = lower value | actives 4.7% (n = 360,000); in the data active = activity change below about -50%; inconclusive = mostly about -30% to -49%; also: % is scaled to controls: 0 for no effect and ±100 for the full control effect
#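 THP-1 cells pretreated 1 hr with compounds (up to 57.5 uM final), then stimulated with LPS (250 ng/mL final) plus ATP (1.25 mM final); secreted IL-1B measured by AlphaLISA after 16 hr, decreased signal indicating inhibition.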
# TDP1 cell noCPT = qHTS for Inhibitors of human tyrosyl-DNA phosphodiesterase 1 (TDP1): qHTS in cells in absence of CPT | Potency, µM (series often up to 46.2 µM), for inactives: top-dose activity change, negative = growth inhibition, most hits filed as inhibitors | DT40 Tdp1-/- hTDP1 cells, no CPT, ATP luminescence, 48 h | AID 686978, 2013 | actives 15% (n = 420,000); also: potency is read from the fitted curve at half-maximal effect; % is scaled to controls: 0 for no effect and ±100 for the full control effect; nearly all actives have a fitted effect of over 55% in size
#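 No-CPT arm: Tdp1-/-;hTDP1 DT40 cells (400/well) plus compounds, incubated ≥48 hr at 37 °C. Readout CellTiter-Glo luminescence.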
# TDP1 cell CPT = growth inhibition of DT40 Tdp1-/-;hTDP1 cells with camptothecin (screen for TDP1 inhibitors). chicken DT40 Tdp1-/-;hTDP1 cells + 20 nM CPT, ATP luminescence, 48 h. Potency, µM (series often up to 46.2 µM), for inactives: at the highest dose activity change, negative = growth inhibition, hits mostly inhibitors. actives 12% (n = 420,000). AID 686979; also: potency is read from the fitted curve at half-maximal effect; % is scaled to controls: 0 for no effect and ±100 for the full control effect; nearly all actives have a fitted effect of over 55% in size
#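 Cell growth measured by CellTiter-Glo luminescence after a minimum 48 h, 37 C compound exposure with 20 nM CPT in Tdp1-knockout DT40 cells stably expressing hTDP1, seeded 400/well; qHTS titration format.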
# BCR signal inh = chronic active BCR signaling inhibition; ABC-DLBCL IkBa-CBG/CBR reporter, luminescence ratio, 4 h; Potency, µM (series often up to 46.1 µM), for the others: top-dose activity change, negative = inhibition, actives largely listed as inhibitors; actives 0.05% (n = 340,000); active = well fitted inhibition curve with a large enough effect in the signal ratio, with a control signal flat, not every such curve was filed as active; inconclusive = small, poorly fitted or top-dose-only effect, or effect the other way, or a change in a side signal; the % refers to the signal ratio;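 also: potency is read from the fitted curve at half-maximal effect; plate controls were basal doxycycline-induced cells for no effect and cells given 10 µM MG132 for full effect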
#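 TMD8 human ABC-DLBCL cells with doxycycline-inducible IκBα–green luciferase fusion and unfused red luciferase, in 0.5% FBS medium; compounds up to 46 uM, 4 h at 37C. Green/red luminescence ratio, filter-overlap corrected, fitted to concentration-response curves.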
# Active calls of the source: *; i = inactive; ? = inconclusive; nt = not tested or not shown; ! = not active in a repeat; [ ] = remark or other dose. Compounds with a hit are over-represented: about 19% of the library has one in this group of screens. Unless noted, calls follow the shape of the dose curve; as a rule, active = well fitted curve in the direction sought with a large enough effect; inconclusive = small, poorly fitted or top-dose-only effect, or another doubt; inactive = no such curve, though single readings can be large; an effect the other way counts as inactive or inconclusive.
SMILES,MCF10A rereplic,SW480 rereplic,IL-1B inflam inh,TDP1 cell noCPT,TDP1 cell CPT,BCR signal inh
Cc1cc(C)n2c(Nc3ccc4c(c3)OCCO4)c(CC(C)C)nc2n1,nt,nt,49,12µM*,21µM*,nt
CCCCNC(=O)c1ccc2nc(CC)c(N(CC)CCOC)n2c1,nt,nt,-5,21µM*,26µM*,nt
Cc1oc2c(CN3CCCCC3C)c(O)ccc2c(=O)c1-c1ccc(Br)cc1 (centres undefined),-2%,-10%,-2,5%,0%,3%
O=C(c1ccc(F)cc1)N1CCN(c2ccccn2)CC1,-12%,-5%,21,-4%,0%,1%
CCc1c(C#N)c(SCCC(=O)Nc2ccc(OC)cc2)nc2c1C(=O)CC(C)(C)C2,14%,5%,?,?,-24%,?
CCC(C(=O)OCC(=O)N1C(C)CCCC1C)c1ccccc1 (centres undefined),28%,-5%,17,-4%,11%,6%
COC(=O)C(Sc1ccc(Cl)cc1)C1SC(=S)N(Cc2ccccc2)C1=O (centres undefined),nt,nt,-26,2.1µM*,2.9µM*,nt
CCCN1CCN(C(=O)c2cc(COc3ccc(F)c(F)c3)on2)CC1,?,?,-22,1%,-27%,1%
COc1cccc(CNC(=O)CN2C(=O)CCn3nc(-c4cn(C)c5ccccc45)cc32)c1OC,nt,nt,nt,4%,-1%,nt
COCCN1CCN(C(=O)c2cc(COc3ccc(F)c(F)c3)on2)CC1,0%,15%,0,-15%,-5%,-2%
Cc1ccccc1C(=O)Nc1ccccc1C(=O)NCC(C)C,8%,0%,-19,?,?,?
Cc1cc(C(=O)N/N=C/c2ccc(N(C)C)cc2)c2ccccc2n1,7.1µM*,18µM*,36,4.1µM*,2.9µM*,?
COc1ccc(C2=NOC(C(=O)NCc3ccccn3)C2)cc1 (centres undefined),23%,9%,19,-29%,-27%,-23%
CN(C)c1ccc(/C=C2\C=Cc3cc(N)ccc32)cc1,nt,nt,nt,11µM*,?,nt
CC(C)NC(=O)COc1ccc(S(=O)(=O)N(C)Cc2ccccc2)cc1,-21%,3%,-11,?,?,0%
Cc1ccc(-n2c(SCc3cccc(F)c3)nc3[nH]ncc3c2=O)cc1C,nt,nt,nt,21µM*,21µM*,?
O=C(Nc1ccc(Cl)cn1)c1cccc2ccccc12,?,?,0,5.8µM*,5.2µM*,?
O=P(c1ccccc1)(c1ccccc1)c1nc(-c2ccc(Cl)cc2)oc1N1CCOCC1,10%,?,-65*,-21%,?,11%
Cc1nc(-c2ccc(S(=O)(=O)N3CCN(c4ccccc4)CC3)cc2)co1,9%,-1%,17,?,-23%,6%
S=C(NCc1ccccc1)Nc1cccc2cnccc12,18%,-9%,-10,18µM*,12µM*,11%
Cc1n[nH]c2c([N+](=O)[O-])c(=O)[nH]c(=O)n12,-4%,-6%,-15,-6%,3%,nt
COc1ccc(N(Cc2ccccc2)S(=O)(=O)c2cc(C(=O)O)ccc2Cl)cc1,18µM*,-3%,31,-2%,9%,3%
Cc1cccc(OCC(=O)NCCCNC(=O)c2cnccn2)c1,4%,8%,-11,-9%,-23%,-6%
Cc1cccc(N(C)C(=O)CN(C)S(=O)(=O)c2ccc3[nH]c4c(c3c2)CCCC4)c1,nt,nt,nt,?,23µM*,nt
Cc1cccc(Cn2cc3c(=O)n(CC(=O)Nc4ccc(C)c(F)c4)nc-3c3cc(F)ccc32)c1,nt,nt,nt,-21%,6%,nt
SMILES,MCF10A rereplic,SW480 rereplic,IL-1B inflam inh,TDP1 cell noCPT,TDP1 cell CPT,BCR signal inh
CC1(C)OC(=O)C2=C(C[C@@H](C3CCCCC3)O[C@H]2c2ccc(F)cc2)O1,nt,nt,-26,?,-19%,nt
Cc1c(C(=O)NCc2ccc(C(F)(F)F)cc2)sc(=O)n1Cc1cccc(F)c1,nt,nt,40,?,?,nt
O=c1c2c([nH]c3ccccc13)CCCC2,26%,-1%,-1,8.2µM*,?,0%
NC(=O)CC(NC(=O)c1ccccc1)c1ccc(N2CCCCCCC2)c([N+](=O)[O-])c1 (centres undefined),?,-1%,6,9.2µM*,8.2µM*,-6%
COc1ccc(C(C(=O)NCc2ccc(F)cc2)N(C(=O)c2csnn2)C2CC2)cc1 (centres undefined),-3%,2%,-13,-19%,-7%,3%
CCOC(=O)c1c(C)nc2c(c1C)/C(=N/O)CC(C)(C)C2,1%,7%,?,23µM*,?,0%
O=C(NCc1ccccc1)c1ccc(CSc2nc3cccnc3n2Cc2ccccc2)cc1,nt,nt,nt,18µM*,4.6µM*,nt
CCCn1nc([N+](=O)[O-])c(C(C#N)c2nc3ccccc3s2)c(Cl)c1=O (centres undefined),?,1.3µM*,-102*,16µM*,18µM*,?
O=c1c2c([nH]c3ccccc13)C(=C1CCCC1)CC2,3%,2%,7,21µM*,23µM*,?
Cc1ccccc1C1c2[nH]c3ccccc3c2CCN1Cc1cccn1-c1ncccn1 (centres undefined),?,26%,-2,?,?,?
Cc1nc(C(F)(F)F)ccc1C(=O)N1CCCC(C)(C(=O)O)C1 (centres undefined),nt,nt,1,-10%,-2%,nt
O=Nc1c2cc(-c3ccccc3)[nH]nc-2c2ccccc12,8%,5%,28,21µM*,21µM*,?
COc1cc(/C=C/C(=O)OCC(=O)NC2CCCCCCC2)ccc1O,8%,-2%,9,-27%,-23%,?
S=C(Nc1ccccn1)c1ccccn1,?,?,20,0.92µM*,0.92µM*,?
O=S1(=O)CCOCCCN1Cc1ccccc1Br,4%,8%,-3,-28%,29µM*!,-3%
Cc1sc2c(c1C)c(=O)n(-c1cccc(C(F)(F)F)c1)c(=O)n2Cc1ccccc1C#N,nt,nt,nt,-16%,-20%,nt

# High-throughput results (PubChem)
